Data reported in the supplement of paper PMC7858590.

What follows are compounds tested on human monocyte-derived macrophages (polarized) (assay: cell shape (eccentricity) Z-score vs DMSO control; higher = more elongated, M2-like morphology). Conditions: 5 µM; 24 h; macrophage state: M1-polarized (IFNg + TNFa), cytokines present during treatment.
Method: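 Primary-screen hits were rescreened on polarized hMDMs with the differentiating cytokines (IL-4 + IL-13 or IFNg + TNFa) kept in the medium during treatment with compound at 5 uM for 24 h. The eccentricity Z-score vs DMSO wells is averaged over experiments.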

**Q.** Which “cell shape (Z-score)” value does the source give for O=C(/C=C/c1ccccc1)c1ccc(O)cc1 here?
**A.** Its value is 8.35.

**Q.** Which “cell shape (Z-score)” value does the source give for C(=N\NC1=NCCN1)/c1c2ccccc2c(/C=N/NC2=NCCN2)c2ccccc12 here?
**A.** Its value is 33.2.

**Q.** Which “cell shape (Z-score)” value does the source give for Nc1nc(N)c2nc(-c3cccc(O)c3)c(-c3cccc(O)c3)nc2n1 here?
**A.** Its value is 2.64.

**Q.** Cc1cc(Nc2nc(N[C@@H](C)c3ncc(F)cn3)ncc2Cl)[nH]n1 was tested. Which “cell shape (Z-score)” value did it give?
**A.** The value was 10.1.

**Q.** For COc1ccc(OC)c(-c2nnc3n2N=C(c2ccc(OC)c(OC)c2)CS3)c1, which “cell shape (Z-score)” value is on record?
**A.** Its value is 13.8.

**Q.** Cc1c(NC(=O)c2cccnc2)c(=O)n(-c2ccccc2)n1C was tested. Which “cell shape (Z-score)” value did it give?
**A.** The value was 1.43.

**Q.** Which “cell shape (Z-score)” value does the source give for O=C(Nc1ccc(OC(F)(F)F)cc1)c1sccc1NCc1ccnc2ccccc12 here?
**A.** The value was 3.81.

**Q.** With CN1CCN(CCOc2cc(OC3CCOCC3)c3c(Nc4c(Cl)ccc5c4OCO5)ncnc3c2)CC1 as the compound, how does the “cell shape (Z-score)” value read?
**A.** Its value is 4.07.

**Q.** How did the “cell shape (Z-score)” value turn out when COc1cc2c(cc1-c1c(C)noc1C)ncc1[nH]c(=O)n([C@H](C)c3ccccn3)c12 was run?
**A.** The value was -12.4.

**Q.** How did the “cell shape (Z-score)” value turn out when CCCCCCCCCCC(C)(C)C(=O)Nc1c(OC)cc(OC)cc1OC was run?
**A.** Its value is -3.18.

**Q.** With [O-][NH2+]c1ccc(O)c2ncccc12 as the compound, how does the “cell shape (Z-score)” value read?
**A.** The value was -6.06.

**Q.** Which “cell shape (Z-score)” value does the source give for C[C@H]1[C@H](NC(=O)/C(=N\OC(C)(C)C(=O)O)c2csc(N)n2)C(=O)N1S(=O)(=O)O here?
**A.** The value was 0.443.

**Q.** COc1cc2c(Oc3ccc4[nH]c(C)cc4c3F)ncnc2cc1OCCCN1CCCC1 was tested. Which “cell shape (Z-score)” value did it give?
**A.** Its value is 12.3.

**Q.** For c1ccc(-c2nnc(N3CCOCC3)nc2-c2ccccc2)cc1, which “cell shape (Z-score)” value is on record?
**A.** The value was -1.34.

**Q.** COc1nccnc1NS(=O)(=O)c1ccc(NC(=O)/C=C/c2ccc([N+](=O)[O-])s2)cc1 was tested. Which “cell shape (Z-score)” value did it give?
**A.** Its value is -4.64.

**Q.** How did the “cell shape (Z-score)” value turn out when CC[C@H](Nc1ncnc2[nH]cnc12)c1nc2cccc(F)c2c(=O)n1-c1ccccc1 was run?
**A.** Its value is -16.8.

**Q.** COc1cccc2c1C(=O)c1c(O)c3c(c(O)c1C2=O)C[C@@](O)(C(=O)CO)C[C@@H]3O[C@H]1C[C@H](N)[C@H](O)[C@H](C)O1 was tested. Which “cell shape (Z-score)” value did it give?
**A.** Its value is 22.

**Q.** For Nc1nc2c(ncn2COCCO)c(=O)[nH]1, which “cell shape (Z-score)” value is on record?
**A.** Its value is -5.79.

**Q.** How did the “cell shape (Z-score)” value turn out when C/C=C/c1ccc2c(c1)O[C@@H](CN(C)C(=O)c1ccccc1)[C@@H](C)CN([C@@H](C)CO)S2(=O)=O was run?
**A.** The value was -5.32.

**Q.** How did the “cell shape (Z-score)” value turn out when COc1cccc2c1C(=O)c1c(O)c3c(c(O)c1C2=O)C[C@@](O)(C(C)=O)C[C@@H]3O[C@H]1C[C@H](N)[C@H](O)[C@H](C)O1 was run?
**A.** The value was 8.83.

**Q.** Which “cell shape (Z-score)” value does the source give for O=C(O)c1ccc2c(c1)nc(Nc1cccc(Cl)c1)c1ccncc12 here?
**A.** The value was 9.47.

**Q.** O=C(c1ccc(/C=C/c2n[nH]c3ccccc23)cc1)N1CCNCC1 was tested. Which “cell shape (Z-score)” value did it give?
**A.** The value was 28.4.

**Q.** With CC(C(=O)Nc1cccc(/N=C/c2c(O)ccc3ccccc23)c1)c1ccccc1 (stereo not given) as the compound, how does the “cell shape (Z-score)” value read?
**A.** Its value is 3.72.

**Q.** Which “cell shape (Z-score)” value does the source give for CCOc1cc2ncc(C#N)c(Nc3ccc(OCc4ccccn4)c(Cl)c3)c2cc1NC(=O)/C=C/CN(C)C here?
**A.** The value was 0.0624.

**Q.** For CCCCCc1c2c(cc(O)c1C(=O)O)OC(=O)c1c(cc(OC)cc1C(=O)CCCC)O2, which “cell shape (Z-score)” value is on record?
**A.** Its value is 2.35.

**Q.** Which “cell shape (Z-score)” value does the source give for COc1ccc(N(C(=O)c2ccccc2)S(=O)(=O)c2cc(OC)ccc2OC)cc1 here?
**A.** The value was -2.07.

Same assay, conditions: 5 µM; 24 h; macrophage state: M2-polarized (IL-4 + IL-13), cytokines present during treatment

**Q.** For COCCCOc1ccnc(C[S+]([O-])c2nc3ccccc3[nH]2)c1C (stereo not given), which “cell shape (Z-score)” value is on record?
**A.** The value was 1.52.

**Q.** Which “cell shape (Z-score)” value does the source give for O=C(Nc1ccc([N+](=O)[O-])cc1Cl)c1cc(Cl)ccc1O [Niclosamide.2mM] here?
**A.** The value was -6.52.

**Q.** Which “cell shape (Z-score)” value does the source give for OCc1ccc(-c2ccc(-c3ccc(CO)s3)o2)s1 here?
**A.** The value was -20.9.

**Q.** With CC(C)C1C2CCC(C2)C1N (stereo not given) as the compound, how does the “cell shape (Z-score)” value read?
**A.** The value was -1.17.

**Q.** How did the “cell shape (Z-score)” value turn out when C[C@@]12C[C@]3(O)O[C@H](O1)C1(COC(=O)c4ccccc4)[C@H]3C[C@@]12O[C@@H]1O[C@H](COC(=O)c2ccccc2)[C@@H](O)[C@H](O)[C@H]1O was run?
**A.** The value was -2.92.

**Q.** How did the “cell shape (Z-score)” value turn out when CC(C)CC1NC(=O)C(C)NC1=O (stereo not given) was run?
**A.** The value was -2.08.

**Q.** O=C(CCCc1ccc(-c2ccccc2F)cc1)Nc1ccc(O)cc1 was tested. Which “cell shape (Z-score)” value did it give?
**A.** The value was -9.79.

**Q.** Which “cell shape (Z-score)” value does the source give for COc1ccc(C[C@H](N)C(=O)N[C@H]2[C@@H](O)[C@H](n3cnc4c(N(C)C)ncnc43)O[C@@H]2CO)cc1 here?
**A.** The value was -12.5.

**Q.** CC(C)c1ccc(Cn2ccc3c4c(N)nc(NC5CC5)nc4ccc32)cc1 was tested. Which “cell shape (Z-score)” value did it give?
**A.** Its value is -11.

**Q.** Which “cell shape (Z-score)” value does the source give for CC(=O)Oc1cc2c(c(C)c1OC(C)=O)CC=C1[C@@]2(C)CC[C@@]2(C)C3C[C@](C)(C(=O)O)CC[C@]3(C)CC[C@]12C (stereo not given in full) here?
**A.** Its value is -0.297.

**Q.** Which “cell shape (Z-score)” value does the source give for Cc1cc2cc3c(C)cc(=O)oc3c(C)c2o1 here?
**A.** Its value is 1.88.

**Q.** How did the “cell shape (Z-score)” value turn out when CCCSc1ccc2[nH]c(NC(=O)OC)nc2c1 was run?
**A.** Its value is -6.38.

**Q.** How did the “cell shape (Z-score)” value turn out when Cc1cc(C(C)(C)CC(C)(C)C)ccc1OCCOCC[N+](C)(C)Cc1ccccc1 was run?
**A.** Its value is -3.9.

**Q.** Which “cell shape (Z-score)” value does the source give for COC(=O)C[C@@H]1C(C(=O)O)=CO[C@@H](O[C@@H]2O[C@H](CO)[C@@H](O)[C@H](O)[C@H]2O)/C1=C\COC(=O)/C=C/c1ccccc1 here?
**A.** Its value is -7.78.
